Experimental findings from PubChem BioAssay (EPA / NIEHS) are described below.

Read-out in experiment [1]: TIMP metallopeptidase inhibitor 2 (TIMP2), TIMP2 (gene 7077)
Kind of experiment: BSK_KF3CT_TIMP2: BioMAP Diversity Plus: KF3CT Assay for TIMP metallopeptidase inhibitor 2 (TIMP2) Biomarker Activity (AID 2283071). The note with it: primary human keratinocytes with fibroblasts; actives raise or lower the signal. In outline: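 Chemicals were dosed onto human skin primary co-cultures of keratinocytes and foreskin fibroblasts, and TIMP-2 was measured by ELISA after 24 hours. Activity in either direction was fitted relative to DMSO.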

Read-out in experiment [2]: C-C motif chemokine 2 (Homo sapiens) (UniProt P13500)
Nature of the experiment: BSK_KF3CT_MCP1: BioMAP Diversity Plus: KF3CT Assay for Monocyte Chemoattractant Protein 1 (MCP1/CCL2) Biomarker Activity (AID 2283073). To be noted: primary human keratinocytes with fibroblasts; actives raise or lower the signal. In outline:
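ELISA read-out of MCP-1, 24 h post-dose, in primary human skin keratinocytes co-cultured with fibroblasts. Parallel SRB staining monitors cytotoxicity; changes fitted both directions relative to DMSO.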

Read-out in experiment [3]: Matrix Metallopeptidase 9 (MMP9), MMP9 (gene 4318)
Kind of experiment: BSK_KF3CT_MMP9: BioMAP Diversity Plus: KF3CT Assay for Matrix Metallopeptidase 9 (MMP9) Biomarker Activity (AID 2283074). To be noted: primary human keratinocytes with fibroblasts; actives raise or lower the signal. In outline: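 ELISA read-out of MMP-9 at 24 h post-dosing in a co-culture of human skin keratinocytes and foreskin fibroblasts. Gain or loss of signal was fitted in both directions against DMSO.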

Read-out in experiment [4]: urokinase plasminogen activator (uPA), PLAU (gene 5328)
Kind of experiment: BSK_KF3CT_uPA: BioMAP Diversity Plus: KF3CT Assay for urokinase plasminogen activator (uPA) Biomarker Activity (AID 2283075). The note with it: primary human keratinocytes with fibroblasts; actives raise or lower the signal. In a few lines:
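Skin co-culture (keratinocytes + foreskin fibroblasts), human primary; 24 h post-dose; uPA by ELISA; gain/loss fit vs DMSO baseline.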

Read-out in experiment [5]: CD40, CD40 (gene 958)
Nature of the experiment: BSK_LPS_CD40: BioMAP Diversity Plus: LPS Assay for CD40 Biomarker Activity (AID 2283076). The note with it: primary human HUVEC with PBMC; actives raise or lower the signal. In a few lines:
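In the LPS system of human endothelial cells with peripheral blood mononuclear cells, CD40 levels were read by ELISA 24 h post-treatment. Signal changes in either direction were fitted against the DMSO baseline, with parallel SRB protein staining.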

Read-out in experiment [6]: E-selectin (Homo sapiens) (UniProt P16581)
Nature of the experiment: BSK_LPS_Eselectin: BioMAP Diversity Plus: LPS Assay for Eselectin Biomarker Activity (AID 2283077). The note with it: primary human HUVEC with PBMC; actives raise or lower the signal. In outline: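 E-selectin ELISA on LPS-stimulated endothelial cell/PBMC co-cultures, read 24 h post-treatment; gains and losses fitted against DMSO. Parallel SRB staining (0.1% SRB after 10% TCA fixation, 560 nm) flags overt cytotoxicity.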

Read-out in experiment [7]: Interleukin-8 (IL8), CXCL8 (gene 3576)
Kind of experiment: BSK_LPS_IL8: BioMAP Diversity Plus: LPS Assay for Interleukin-8 (IL8) Biomarker Activity (AID 2283078). To be noted: primary human HUVEC with PBMC; actives raise or lower the signal. In outline: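 ELISA read-out of IL-8 after 24 h chemical treatment of LPS-activated endothelial/PBMC human primary co-cultures. Changes either up or down relative to DMSO; overt cytotoxicity checked by sulforhodamine B staining in parallel wells.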

Experiment [8] can be described thus: BSK_LPS_SRB: Viability Assessment in the BioMAP Diversity Plus: LPS Assay (AID 2283079).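 Further: total protein by sulforhodamine B absorbance as a cytotoxicity measure; measured one day after compound addition.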 The note with it: primary human HUVEC with PBMC. In outline:
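SRB viability endpoint: cells fixed with 10% TCA, stained with 0.1% SRB, read at 560 nm, 24 h post-dose. HUVEC/PBMC co-culture; signal change in either direction scored relative to DMSO.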

Read-out in experiment [9]: Interleukin-1 alpha (IL1a), IL1A (gene 3552)
Nature of the experiment: BSK_LPS_IL1a: BioMAP Diversity Plus: LPS Assay for Interleukin-1 alpha (IL1a) Biomarker Activity (AID 2283080). To be noted: primary human HUVEC with PBMC; actives raise or lower the signal. In outline: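 Readout is IL-1a level by ELISA, 24 h post-dose, fitted as gain or loss relative to DMSO. System: LPS-activated human primary co-culture of vascular endothelium and peripheral blood mononuclear cells, with parallel SRB total-protein cytotoxicity.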

Read-out in experiment [10]: Monocyte Chemoattractant Protein-1 (MCP1), CCL2 (gene 6347)
Kind of experiment: BSK_LPS_MCP1: BioMAP Diversity Plus: LPS Assay for Monocyte Chemoattractant Protein-1 (MCP1) Biomarker Activity (AID 2283081). The note with it: primary human HUVEC with PBMC; actives raise or lower the signal. In a few lines: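 Secreted MCP-1 read by ELISA at 24 h post-dosing in an LPS-activated co-culture of endothelial cells with peripheral blood mononuclear cells. Fits run in both directions, DMSO as baseline; parallel SRB staining tracks overt cytotoxicity.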

A short description of experiment [11]: BSK_LPS_PGE2: BioMAP Diversity Plus: LPS Assay for Prostaglandin E2 (PGE2) Biomarker Activity (AID 2283082). The note with it: primary human HUVEC with PBMC; actives raise or lower the signal. In outline: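 Compounds were added to the LPS co-culture of endothelium and PBMC, and PGE2 was measured by ELISA after 24 h. Responses in either direction were fitted with DMSO as baseline.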

Read-out in experiment [12]: Tissue Factor, F3 (gene 2152)
Nature of the experiment: BSK_LPS_TissueFactor: BioMAP Diversity Plus: LPS Assay for Tissue Factor Biomarker Activity (AID 2283084). To be noted: primary human HUVEC with PBMC; actives raise or lower the signal. In a few lines:
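Compound was added to an endothelial cell/PBMC co-culture, and after 24 h tissue factor (CD142) was read by ELISA. Gain or loss of signal was fitted against a DMSO baseline, and parallel SRB staining (560 nm) tracked overt cytotoxicity.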

Read-out in experiment [13]: Tumor necrosis factor (Homo sapiens) (UniProt P01375)
Nature of the experiment: BSK_LPS_TNFa: BioMAP Diversity Plus: LPS Assay for Tumour Necrosis Factor alpha (TNFa) Biomarker Activity (AID 2283085).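 On AC50: TNFa protein level quantified by ELISA in the co-culture.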 To be noted: primary human HUVEC with PBMC; actives raise or lower the signal. In outline: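 Cells (umbilical vein endothelium plus peripheral blood mononuclear cells) were dosed with chemical, incubated 24 h, then TNFa was quantified by ELISA; values derive from bidirectional fitting with DMSO as baseline.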

Read-out in experiment [14]: Vascular cell adhesion molecule 1 (VCAM1), VCAM1 (gene 7412)
Kind of experiment: BSK_LPS_VCAM1: BioMAP Diversity Plus: LPS Assay for Vascular cell adhesion molecule 1 (VCAM1) Biomarker Activity (AID 2283086). The note with it: primary human HUVEC with PBMC; actives raise or lower the signal. In outline: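 Cells are dosed in an LPS-stimulated endothelial/mononuclear co-culture and, after 24 h, VCAM-1 is quantified by ELISA. Activity in either direction is fitted relative to the DMSO negative control.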

Read-out in the next experiment: CD38, CD38 (gene 952)
Nature of the experiment: BSK_SAg_CD38: BioMAP Diversity Plus: SAg Assay for CD38 Biomarker Activity (AID 2283087). The note with it: primary human HUVEC with PBMC; actives raise or lower the signal. In a few lines:
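CD38 quantified by ELISA (fluorescence) in a superantigen-activated endothelial cell–PBMC co-culture at 24 h post-dose. Activity fitted in both directions relative to DMSO; parallel SRB and Alamar Blue cytotoxicity read-outs.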

Read-out in experiment [15]: CD40, CD40 (gene 958)
Kind of experiment: BSK_SAg_CD40: BioMAP Diversity Plus: SAg Assay for CD40 Biomarker Activity (AID 2283088). To be noted: primary human HUVEC with PBMC; actives raise or lower the signal. In outline: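 CD40 is measured by fluorescence ELISA in an endothelial/PBMC primary human co-culture at 24 h post-dose. Fitting is bidirectional, DMSO baseline. Parallel SRB staining (560 nm) flags cytotoxicity.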

Read-out in the next experiment: CD69, CD69 (gene 969)
Nature of the experiment: BSK_SAg_CD69: BioMAP Diversity Plus: SAg Assay for CD69 Biomarker Activity (AID 2283089). To be noted: primary human HUVEC with PBMC; actives raise or lower the signal. In outline:
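Values derive from bidirectional fitting relative to DMSO vehicle. Cells: umbilical vein endothelium plus peripheral blood mononuclear cells, treated 24 h before fluorescent ELISA for CD69.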

The structures appear in SMILES notation. The source holds several records for some structures; these can differ, active in one and inactive in another. The source made the active and inactive calls. How the source made its calls: active means hit-call score of the fitted dose curve at least 0.9, where 1 is the maximum; inactive means score below 0.9.

Sequence of Tumor necrosis factor (Homo sapiens) (P01375 whole entry, looked up): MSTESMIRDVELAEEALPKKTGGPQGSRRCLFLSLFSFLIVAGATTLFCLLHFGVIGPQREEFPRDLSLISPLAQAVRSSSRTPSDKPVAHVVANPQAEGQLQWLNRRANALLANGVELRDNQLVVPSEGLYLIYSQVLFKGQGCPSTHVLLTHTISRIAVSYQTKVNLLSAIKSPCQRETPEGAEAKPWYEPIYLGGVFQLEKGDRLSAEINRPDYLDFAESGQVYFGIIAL
Sequence of E-selectin (Homo sapiens) (P16581 whole entry, looked up): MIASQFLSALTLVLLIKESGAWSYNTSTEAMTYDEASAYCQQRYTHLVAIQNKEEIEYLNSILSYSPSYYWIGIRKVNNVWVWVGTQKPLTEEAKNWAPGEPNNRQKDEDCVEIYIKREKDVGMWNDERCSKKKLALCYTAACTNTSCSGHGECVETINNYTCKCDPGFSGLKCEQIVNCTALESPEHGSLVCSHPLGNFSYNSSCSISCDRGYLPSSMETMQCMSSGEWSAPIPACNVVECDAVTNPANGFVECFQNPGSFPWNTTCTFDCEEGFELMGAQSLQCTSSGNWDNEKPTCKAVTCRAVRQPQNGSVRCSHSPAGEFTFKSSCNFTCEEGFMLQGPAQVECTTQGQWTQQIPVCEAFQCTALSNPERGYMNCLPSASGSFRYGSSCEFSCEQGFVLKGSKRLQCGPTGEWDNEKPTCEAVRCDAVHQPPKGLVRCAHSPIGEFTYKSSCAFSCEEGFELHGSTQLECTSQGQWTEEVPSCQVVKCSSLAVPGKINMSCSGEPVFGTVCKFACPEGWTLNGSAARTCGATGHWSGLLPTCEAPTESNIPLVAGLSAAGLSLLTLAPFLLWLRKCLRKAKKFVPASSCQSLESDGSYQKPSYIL

By AC50 is commonly meant the concentration at which the activity in the assay is half-maximal. As to `CC(C)(C)C(=O)CC(=O)C(F)(F)C(F)(F)C(F)(F)F`, the outcome in [1] was “inactive”; in experiment [2] it was “inactive”; in [3] it was “inactive”; in experiment [4] it was “inactive”; in the experiment with CD40, CD40 (gene 958) [5], “inactive”; in [6], “inactive”. The outcome in [7], in [8], in experiment [9], in [10], in [11] and in experiment [12] was inactive. The outcome in [13] is “inactive”; in experiment [14], “inactive”; with CD38, CD38 (gene 952), “inactive”; with CD40, CD40 (gene 958) [15], “inactive”; in the experiment with CD69, CD69 (gene 969) it was “inactive”. In addition, the concentration at half-maximal activity (AC50) in experiment [11] was 30 µM (active).

Take `FC(F)(F)C(F)(F)C(F)(F)C(F)(F)C(F)(F)C(F)(F)C(F)(F)C(F)(F)CCS`: the outcome in [1] is “inactive”; in experiment [2] it was “inactive”; in [3], “inactive”; in experiment [4] it was “inactive”; with CD40, CD40 (gene 958) [5] it was “inactive”; in [6] it was “inactive”. Besides, the result in [7], in experiment [8], in [9], in experiment [10], in experiment [11] and in [12] was inactive. Further, the outcome in experiment [13] was “inactive”; in experiment [14] it was “inactive”; with CD38, CD38 (gene 952), “inactive”; in the experiment with CD40, CD40 (gene 958) [15], “inactive”; with CD69, CD69 (gene 969), “inactive”. Further, the concentration at half-maximal activity (AC50) in experiment [12] is 1.02 µM (active).

With `C=C(C)C(=O)OCC(F)(F)C(F)(F)C(F)(F)C(F)(F)C(F)(F)C(F)(F)C(F)(F)F`, the outcome was “inactive” in experiment [1]; “inactive” in experiment [2]; “inactive” in experiment [3]; “inactive” in [4]; “inactive” in the experiment with CD40, CD40 (gene 958) [5]; “inactive” in experiment [6]. Further, the outcome in [7], in experiment [8], in experiment [9], in experiment [10], in experiment [11] and in experiment [12] was inactive. Moreover, the outcome in [13] is “inactive”; in experiment [14], “inactive”; with CD38, CD38 (gene 952) it was “inactive”; with CD40, CD40 (gene 958) [15] it was “inactive”; in the experiment with CD69, CD69 (gene 969), “inactive”. Besides, the figures for the AC50 in experiment [6] and in experiment [13] were 0.0306 µM (active) and 0.0246 µM (active), respectively.
